# Assay outcomes from PubChem.
# Pol kappa inh-1: blocks human DNA polymerase kappa activity; Potency, µM (highest dose often 107 µM), for inactives: at the top dose activity, negative = inhibition, usual class: inhibitors; hit rate 0.53% among 400,000; purified Pol kappa, fluorescent DNA synthesis assay, 10 min; Q9UBT6; also: % is scaled to controls: 0 for no effect and ±100 for the full control effect
#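 Enzyme at 10 nM met test compounds for 15 min at room temperature. Substrate addition (50 nM final) began the reaction, which was monitored by fluorescence at 0 and 10 min.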
# Pol beta inh: DNA polymerase beta (human) inhibition. Potency, µM (series often up to 114 µM), for the others: top-dose activity change, negative = inhibition, usual class: inhibitors. hit rate 1.3% among 340,000. AID 485314. Pol beta primer extension/strand displacement, fluorescence kinetic; also: % is scaled to controls: 0 for no effect and ±100 for the full control effect
#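 Preincubation: enzyme (10 nM) with compound, 15 min, RT. Reaction: substrate added to 50 nM final. Reads: 0 and 10 min. Analysis: normalized, Hill fit.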
# POLI inh: DNA polymerase iota (human) inhibition; Pol iota fluorescent replication assay, 10 min; Q9UNA4; AID 588590; hit rate 1% among 390,000; Potency, µM (series often up to 115 µM), inactives show top-dose activity, negative = inhibition, most hits filed as inhibitors
# Target sequence (Q9UNA4 whole entry, looked up): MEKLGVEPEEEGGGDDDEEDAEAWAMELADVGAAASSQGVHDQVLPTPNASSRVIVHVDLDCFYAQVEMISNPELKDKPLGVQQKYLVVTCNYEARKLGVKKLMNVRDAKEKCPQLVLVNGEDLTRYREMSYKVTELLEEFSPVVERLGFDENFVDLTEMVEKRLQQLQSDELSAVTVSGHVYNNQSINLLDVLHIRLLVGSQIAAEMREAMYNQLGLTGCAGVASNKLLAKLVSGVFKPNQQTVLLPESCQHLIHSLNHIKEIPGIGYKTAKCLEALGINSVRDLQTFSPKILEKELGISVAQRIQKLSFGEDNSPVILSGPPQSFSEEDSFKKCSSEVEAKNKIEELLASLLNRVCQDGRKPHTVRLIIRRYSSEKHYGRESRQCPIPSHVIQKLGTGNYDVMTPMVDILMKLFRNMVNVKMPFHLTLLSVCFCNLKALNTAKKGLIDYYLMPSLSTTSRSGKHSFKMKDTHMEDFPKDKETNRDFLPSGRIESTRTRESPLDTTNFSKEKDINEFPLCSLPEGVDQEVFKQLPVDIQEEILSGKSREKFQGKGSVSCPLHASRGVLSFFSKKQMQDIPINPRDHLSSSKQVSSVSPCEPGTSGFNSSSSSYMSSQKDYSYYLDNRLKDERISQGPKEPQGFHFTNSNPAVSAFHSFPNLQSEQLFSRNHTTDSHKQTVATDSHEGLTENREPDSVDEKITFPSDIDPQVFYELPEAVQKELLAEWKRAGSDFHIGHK
#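 Pol iota at 10 nM preincubated 15 min with compounds at room temperature; reaction started with fluorescent substrate, 50 nM final. Fluorescence read kinetically at 0 and 10 min; buffer-only wells as negative control.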
# WRN helicase inh: inhibitors of human WRN helicase; Q14191; hit rate 0.46% among 360,000; WRN helicase unwinding, fluorescent forked duplex, kinetic; Potency, µM (doses to about 114 µM), inactives show top-dose activity change, negative = inhibition, usual class: inhibitors; also: % is scaled to controls: 0 for no effect and ±100 for the full control effect; nearly all actives have a fitted effect of over 55% in size
#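 WRN at 20 nM final preincubated with compound 15 min at room temperature; reaction started with 100 nM fluorophore/quencher forked duplex oligonucleotide and 2 mM ATP final. Unwinding followed kinetically by red fluorescence (ex 525, em 598 nm).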
# Pol eta inh-1: DNA polymerase eta (human) inhibition | recombinant Pol eta, fluorescent DNA replication assay | Potency, µM (series often up to 114 µM), without a hit: at the highest dose activity change, negative = inhibition, actives largely listed as inhibitors | Q9Y253 | hit rate 1.2% among 390,000; also: % is scaled to controls: 0 for no effect and ±100 for the full control effect
#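 Pol eta (10 nM) was preincubated with compounds for 15 min at room temperature, after which fluorescent replication substrate (50 nM final) was added to start the reaction. Fluorescence was read kinetically at 0 and 10 min.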
# FEN1 inh-1: inhibitors of human flap endonuclease 1; Potency, µM (titrated, usually from 114 µM), for inactives: at the highest dose activity change, negative = inhibition, most hits filed as inhibitors; hit rate 0.35% among 390,000; Recombinant FEN1 flap cleavage, fluorescence, 15 min; P39748; AID 588795; also: % is scaled to controls: 0 for no effect and ±100 for the full control effect; nearly all actives have a fitted effect of over 65% in size
#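 Enzyme 10 nM, 15 min RT preincubation with compound; start with substrate 50 nM final; reads at 0 and 15 min; qHTS titration, four-parameter Hill fit.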
# Pol kappa inh-2: Pol kappa (human) inhibition, cherry-pick confirmation | shares compounds with Pol eta inh-1 | purified Pol-kappa, fluorescent strand-displacement substrate | Potency, µM, most hits filed as inhibitors | hit rate 76% among 920 | AID 720501
# Pol eta inh-2: confirmation of human DNA polymerase eta inhibitors; shares compounds with Pol eta inh-1; Pol eta primer extension, TAMRA/BHQ fluorescence, 10 min; Potency, µM, actives largely listed as inhibitors; hit rate 64% among 2,600; AID 720502
# FEN1 inh-2: FEN1 inhibition, cherry-pick retest; shares compounds with FEN1 inh-1; FEN1 flap cleavage, TAMRA/BHQ2 fluorogenic DNA substrate; Potency, µM, hits mostly inhibitors; hit rate 79% among 880; also: nearly all actives have a fitted effect of over 60% in size
# Active calls of the source: *; u = inconclusive; x = no result shown; [ ] = another dose, or the depositor's remark. Shown are actives, neighbours in structure and some others; about 2.4% of the full set was active somewhere. Calls follow the shape of the dose curve; as a rule, active = well fitted curve in the direction sought with a large enough effect; inconclusive = small, poorly fitted or top-dose-only effect, or another doubt; inactive = no such curve, though single readings can be large; an effect the other way counts as inactive or inconclusive. Potency is read from the fitted curve at half-maximal effect.
SMILES,Pol kappa inh-1,Pol beta inh,POLI inh,WRN helicase inh,Pol eta inh-1,FEN1 inh-1,Pol eta inh-2,FEN1 inh-2,others
CN1CCN(c2ccc(/C=C3\C(=O)NC(=S)N(c4cccc(Br)c4)C3=O)o2)CC1,-17%,-5%,u,u,u,u,x,x,
CN1C(=O)/C(=C\c2ccc(N3CCCCC3)o2)C(=O)NC1=S,-3%,-13%,u,-18%,-29%,6%,x,x,
Cc1ccc(N2C(=O)NC(=O)/C(=C\C=C\c3ccco3)C2=O)cc1C,25µM*,40µM*,10µM*,16µM*,22µM*,u,60*,x,
C[N+](C)(C)CCCl,9%[60.1 µM],x,x,x,x,x,x,x,
O=[N+]([O-])c1ccc(N2CCCCCC2)c2nonc12,u,20µM*,28µM*,22µM*,u,u,60*,43*,
CC(=O)[C@@H]1CC[C@H]2[C@@H]3CC[C@@H]4CC(=O)CC[C@]4(C)[C@H]3CC[C@]12C,8%[19.4 µM],x,x,x,x,x,x,x,
CCCCNC(=O)/C(C#N)=c1\s/c(=C\c2ccccc2OC(F)F)c(=O)n1CCCOC,-2%,34%,32%,-11%[57.1 µM],-8%,-4%,x,x,
CC1CC2CCC(O2)C(C)C(=O)OC(C)CC2CCC(O2)C(C)C(=O)OC(C)CC2CCC(O2)C(C)C(=O)OC(C)CC2CCC(O2)C(C)C(=O)O1 (centres undefined),0%[60.1 µM],x,x,x,x,x,x,x,
Cc1ccc(CNc2cc(C)nc3nc(-c4ccc(C)cc4)nn23)cc1,-1%[60.1 µM],-21%,u,x,-2%,-14%,x,x,
CCS(=O)(=O)C1=NN2C(=N)/C(=C\c3ccc(OC(=O)c4ccco4)cc3)C(=O)N=C2S1,-18%,-26%,-2%,-11%,u,17%,x,x,
CN(C)CCN(C)CCc1ccc(Cl)c(Cl)c1,5%[19.4 µM],x,x,x,x,x,x,x,
CN1C(=O)NC(=O)/C(=C/c2ccc([N+](=O)[O-])s2)C1=O,u,u,u,u,22µM*,u,76*,7.6*,
CC[N+](C)(CC)CCCCOc1ccc2c(c1)C(=O)c1cc(OCCCC[N+](C)(CC)CC)ccc1-2,u,u,14µM*,40µM*,u,u,u,21*,
O=C(O)c1ccccc1-c1ccc(C=C2C(=O)N(c3ccccc3)C(=S)N(c3ccccc3)C2=O)o1,u,45µM*,u,u,18µM*,u,34*,x,Pol kappa inh-2=17*
